Measured values from PubChem BioAssay (EPA / NIEHS).
The source made the active and inactive calls. The calls were made as follows: active = hit-call score of the fitted dose curve at least 0.9, where 1 is the maximum; inactive = score below 0.9.

Legend:
[1] = ATG_NFI_CIS: Attagene CIS-FACTORIAL HepG2 Assay for human Nuclear Factor I (NFI) (AID 2282989); settings: HepG2 cis-regulatory reporter, NFI response element transcription; actives raise or lower the signal
Outline: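 Transient MRTU transfection of HepG2 → 24 h chemical dosing → total RNA, oligo(dT) RT → PCR, 6-FAM primer extension, HpaI cut → capillary electrophoresis. Endpoint fitted bidirectionally relative to DMSO.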

[2] = target: Myc proto-oncogene protein (Homo sapiens) (UniProt P01106); test: ATG_Myc_CIS: Attagene CIS-FACTORIAL HepG2 Assay for human Myelocytomatosis (Myc) Proto-Oncogene Transcription Factor (AID 2282990); settings: HepG2, Attagene cis-reporter transcription factor activity; actives raise or lower the signal
Outline: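 After 24 h chemical treatment of HepG2 cells carrying multiplexed cis-regulated reporter constructs, reporter transcripts quantified by RT-PCR and capillary electrophoresis of fluorescent fragments. Gain or loss fitted against DMSO baseline.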

[3] = ATG_NF_kB_CIS: Attagene CIS-FACTORIAL HepG2 Assay for human Nuclear Factor Kappa B (NF-kB) (AID 2282991); settings: HepG2 Attagene cis-factorial NF-kB reporter mRNA; actives raise or lower the signal
Outline: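 DMSO served as negative control and baseline for bidirectional curve fitting. Transiently transfected HepG2 cells were dosed for 24 h, then reporter transcripts were measured by RT-PCR with capillary electrophoresis detection.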

[4] = ATG_NRF2_ARE_CIS: Attagene CIS-FACTORIAL HepG2 Assay for human Nuclear Factor Erythroid 2 Related Factor 2 (NFR2) response to Antioxidant Response Elements (ARE) (AID 2282992); settings: HepG2 Attagene ARE/NRF2 reporter, transcription factor activity; actives raise or lower the signal;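 as to AC50: reporter mRNA level measured by RT-PCR and capillary electrophoresis fluorescence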
Outline: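 Using transiently transfected HepG2 cells exposed for 24 h, reporter mRNA levels were determined by RT-PCR with fluorescent primer extension and capillary electrophoresis, analysed for gain or loss of signal against DMSO.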

[5] = ATG_Oct_MLP_CIS: Attagene CIS-FACTORIAL HepG2 Assay for human Octamer-Binding Transcription Factor (Oct) (AID 2282993); settings: HepG2 Attagene cis-factorial Oct reporter, mRNA; actives raise or lower the signal
Outline: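 Transient MRTU transfection of HepG2 → 24 h compound treatment → RNA isolation, reverse transcription, PCR → 6-FAM primer extension, HpaI digest → capillary electrophoresis. Activity fitted both directions against DMSO.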

[6] = target: Cellular tumor antigen p53 (Homo sapiens) (UniProt P04637); test: ATG_p53_CIS: Attagene CIS-FACTORIAL HepG2 Assay for human p53 Transcription Factor (AID 2282994); settings: HepG2 p53 cis-element reporter, Attagene mRNA; actives raise or lower the signal
Outline: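 In HepG2 cells, reporter transcription units under cis-regulatory promoters were transiently introduced. Following 24 h treatment, RNA was processed to labelled, digested cDNA fragments read by capillary electrophoresis; fitting was bidirectional versus DMSO.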

Measured: AC50

Sequence of Cellular tumor antigen p53 (Homo sapiens) (P04637 whole entry, looked up, the tested form may be a part): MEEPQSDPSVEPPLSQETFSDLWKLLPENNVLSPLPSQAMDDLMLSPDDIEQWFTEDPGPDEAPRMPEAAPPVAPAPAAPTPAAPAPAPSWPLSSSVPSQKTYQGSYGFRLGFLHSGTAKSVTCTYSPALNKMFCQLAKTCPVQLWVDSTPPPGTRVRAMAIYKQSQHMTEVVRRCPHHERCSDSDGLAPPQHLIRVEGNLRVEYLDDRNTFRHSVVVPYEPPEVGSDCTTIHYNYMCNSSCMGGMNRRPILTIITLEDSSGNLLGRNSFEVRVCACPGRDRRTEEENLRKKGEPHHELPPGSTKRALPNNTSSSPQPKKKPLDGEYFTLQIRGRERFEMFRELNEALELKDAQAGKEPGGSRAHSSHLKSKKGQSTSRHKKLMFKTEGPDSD
Sequence of Myc proto-oncogene protein (Homo sapiens) (P01106 whole entry, looked up, the tested form may be a part): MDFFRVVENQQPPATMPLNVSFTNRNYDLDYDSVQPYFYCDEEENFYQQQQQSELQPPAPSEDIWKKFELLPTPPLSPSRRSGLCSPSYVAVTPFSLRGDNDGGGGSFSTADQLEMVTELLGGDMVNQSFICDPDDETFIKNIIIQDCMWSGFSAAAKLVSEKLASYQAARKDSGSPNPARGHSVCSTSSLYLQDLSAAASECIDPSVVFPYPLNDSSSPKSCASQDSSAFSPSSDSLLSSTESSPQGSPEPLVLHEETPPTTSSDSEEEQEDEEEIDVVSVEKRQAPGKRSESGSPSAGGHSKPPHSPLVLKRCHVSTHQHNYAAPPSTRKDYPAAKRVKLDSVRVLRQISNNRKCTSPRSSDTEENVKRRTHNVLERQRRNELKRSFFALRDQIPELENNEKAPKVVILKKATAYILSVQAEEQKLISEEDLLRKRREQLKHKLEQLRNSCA

Nc1ncn([C@@H]2O[C@H](CO)[C@@H](O)[C@H]2O)c(=O)n1
inactive: [1] | [2] | [3] | [4]

CCCCCCCOC(=O)CCC
not listed: [6]
inactive: all other assays above

COC=O
not listed: [6]
inactive: all other assays above

CCCCCCC1(C)CCC(=O)O1 (centres undefined)
inactive: [1] | [2] | [3] | [4]

O=c1[nH]c(=O)c2[nH]c(=O)[nH]c2[nH]1
not listed: [6]
inactive: all other assays above

CC(C)c1ccc2cc(C(C)C)ccc2c1
active: [4] 100 µM
not listed: [6]
inactive: all other assays above

CCCCOCCOC(=O)COc1nc(Cl)c(Cl)cc1Cl
not listed: [6]
inactive: all other assays above

COCCCOCCCOC
not listed: [6]
inactive: all other assays above

O=c1[nH]nc(-c2ccc([N+](=O)[O-])o2)o1
active: [4] 61.3 µM
not listed: [6]
inactive: all other assays above

CCCCCCCC/C=C\CCCCCCCC(=O)OCCO
active: [3] 68.1 µM | [4] 40.8 µM
inactive: [1] | [2] | [5]

CC=CCO
inactive: [1] | [2] | [3] | [4]

Cc1ccc2oc(=O)ccc2c1
active: [4] 58.4 µM
not listed: [6]
inactive: all other assays above

CCCCCCCCCCOC(C)=O
not listed: [6]
inactive: all other assays above

c1cc(N(CC2CO2)CC2CO2)ccc1OCC1CO1 (centres undefined)
active: [1] 27 µM | [2] 163 µM | [3] 48.4 µM | [4] 25.4 µM | [5] 20.3 µM

CCCCCCCCCCCCCCCC(=O)OCC
not listed: [6]
inactive: all other assays above

O=c1cc(-c2ccccc2)oc2ccccc12
inactive: [1] | [2]
active: [3] 82.3 µM | [4] 4.03 µM

O=C(O)CCCC[C@@H]1SC[C@@H]2NC(=O)N[C@@H]21
not listed: [6]
inactive: all other assays above

CC(C)(C)C1CCCCC1=O (centres undefined)
not listed: [6]
inactive: all other assays above

O=S(=O)(Oc1ccc(Cl)cc1Cl)c1ccccc1
active: [4] 11.5 µM
not listed: [6]
inactive: all other assays above

CC(=O)OC1C2(C)CCC(C2)C1(C)C (centres undefined)
not listed: [6]
inactive: all other assays above

CCCCC/C=C\CCC=O
not listed: [6]
inactive: all other assays above

Cc1cnc(NC(=O)C2=C(O)c3ccccc3S(=O)(=O)N2C)s1
not listed: [6]
inactive: all other assays above

O=C(c1ccccc1)C1CCC1
not listed: [6]
inactive: all other assays above

CC(C)c1ccc(C#N)cc1
not listed: [6]
inactive: all other assays above

CCN(CC)c1ccc(C(=O)c2ccccc2C(=O)O)c(O)c1
not listed: [6]
inactive: all other assays above

COc1ccc(NC(C)=O)cc1N
not listed: [6]
inactive: all other assays above

O=C(O)c1ccccc1Nc1cccc(C(F)(F)F)c1
active: [4] 27.3 µM
not listed: [6]
inactive: all other assays above

CC(=O)Oc1ccc(C)cc1
active: [4] 19.6 µM
not listed: [6]
inactive: all other assays above

Nc1ccc(Oc2ccc(N)c(N)c2)cc1
active: [4] 30.6 µM
not listed: [6]
inactive: all other assays above

CC1=CC[C@H]2C[C@@H]1C2(C)C
not listed: [6]
inactive: all other assays above

CCCCCC(C)O (centres undefined)
not listed: [6]
inactive: all other assays above

NC(=O)c1ccccc1O
not listed: [6]
inactive: all other assays above

Oc1ccc(Cl)cc1Cc1cc(Cl)ccc1O
active: [1] 5.83 µM | [4] 2.75 µM | [5] 7.99 µM
inactive: [2] | [3]

O=C1CCC(=O)N1Cl
not listed: [6]
inactive: all other assays above

C(=CC=Nc1ccccc1)C=CNc1ccccc1
active: [4] 49.4 µM
not listed: [6]
inactive: all other assays above

CC(=O)NS(=O)(=O)c1ccc(N)cc1
not listed: [6]
inactive: all other assays above

Clc1nc2ccccc2s1
not listed: [6]
inactive: all other assays above

COC(=O)c1sccc1S(N)(=O)=O
not listed: [6]
inactive: all other assays above

O=C(O)c1cc2ccccc2nc1C(=O)O
not listed: [6]
inactive: all other assays above

C=CC(C)(CCC=C(C)C)OC(=O)CC(C)C (centres undefined)
active: [4] 100 µM
not listed: [6]
inactive: all other assays above

FC(F)(F)C(=NOCC1OCCO1)c1ccc(Cl)cc1
inactive: all assays above

O=C(Oc1ccccc1)c1ccc2ccccc2c1O
active: [3] 100 µM | [4] 18.3 µM | [5] 49 µM
inactive: [1] | [2] | [6]

CCN(Cc1cccc(S(=O)(=O)O)c1)c1ccc(C(=C2C=CC(=[N+](CC)Cc3cccc(S(=O)(=O)[O-])c3)C=C2)c2ccccc2)cc1
active: [4] 112 µM
inactive: all other assays above

CCc1nccnc1C
inactive: all assays above

CCCOCCOCCOCCO
inactive: all assays above

CCOC(=O)NNc1nncc2ccccc12
inactive: all assays above

O=C(C=Cc1ccccc1)OCc1ccccc1
active: [4] 34.4 µM
inactive: all other assays above

CC(C)(Oc1ccc(C2CC2(Cl)Cl)cc1)C(=O)O (centres undefined)
inactive: all assays above

C=CC(=O)OCCOC1C2CCC1C1CC=CC12 (centres undefined)
inactive: all assays above

CCC(=O)Oc1ccc(/C(CC)=C(\CC)c2ccc(OC(=O)CC)cc2)cc1
active: [1] 25.2 µM | [3] 33.7 µM | [6] 27.9 µM
inactive: [2] | [4] | [5]

O=C1C=CC(=O)O1
inactive: all assays above

COC(=O)c1cc(Cl)ccc1[N+](=O)[O-]
active: [4] 48 µM
inactive: all other assays above

O=C1CCCC(=O)O1
not listed: [6]
inactive: all other assays above

Cc1cc(C)c(C)c(O)c1
inactive: all assays above

CCN(CCO)c1cccc(C)c1
inactive: all assays above

C=CCCCCCCCCC(=O)OCCCC
inactive: all assays above

O=C1c2ccccc2C(=O)C1c1nc2ccccc2c(Br)c1O
active: [3] 28.4 µM | [4] 1.83 µM
inactive: all other assays above

CCCCCC/C=C\CCCCCCCC(=O)O
active: [4] 26.5 µM
inactive: all other assays above

O=C(O)CC(C(=O)O)C(CC(=O)O)C(=O)O (centres undefined)
inactive: all assays above

O=S(=O)(O)c1ccc2cc(O)c(S(=O)(=O)O)cc2c1
active: [3] 120 µM | [4] 46.6 µM | [6] 182 µM
inactive: all other assays above

CCCNC(=O)NS(=O)(=O)c1ccc(Cl)cc1
inactive: all assays above

CC1=Nc2ccc3ccccc3c2C1(C)C
active: [4] 100 µM
inactive: all other assays above

C=C1C2CCC(C2)C1(C)C (centres undefined)
inactive: all assays above

O=C(/C=C/C=C/c1ccc2c(c1)OCO2)N1CCCCC1
active: [4] 47.4 µM
inactive: all other assays above
